# Data as given in PubChem BioAssay (NCATS).
# Results filed as inconclusive are left out. Where a call stands in place of a potency, no number is given. Activity calls are given as the source filed them. Calls come from the whole dose curve; as a rule, active = well fitted curve in the direction sought with a large enough effect; inconclusive = small, poorly fitted or top-dose-only effect, or another doubt; inactive = no such curve, though single readings can be large; an effect the other way counts as inactive or inconclusive.
# How the values were obtained:
# [1] = test system: Zika virus NS2B-NS3 protease (unlinked complex); test: Primary screen GU Rhodamine qHTS for Zika virus inhibitors: Unlinked NS2B-NS3 protease assay (AID 1347159); conditions: Recombinant ZIKV NS2B-NS3 protease, Rhodamine110 substrate fluorescence; series mostly up to 107 µM; note: nearly all actives have a fitted effect of over 60% in size; note: potency is the fitted concentration of half-maximal effect
# Procedure, shortened: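 Unlinked NS2B/NS3, 25 nM; Rhod110 peptide, 1.5 microM; compounds, up to 114 microM. Reaction run 15 min at RT in 10 mM Tris-HCl pH 8.0, 0.01% Tween 20; kinetic fluorescence change fitted with a 4-parameter Hill model.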
# [2] = test system: Zika virus NS2B-NS3 protease (linked construct); test: Primary screen NINDS Rhodamine qHTS for Zika virus inhibitors (AID 1347160); conditions: purified NS2B-NS3 protease, Rhodamine110 substrate fluorescence; series mostly up to 57.1 µM; note: nearly all actives have a fitted effect of over 55% in size; note: potency is the fitted concentration of half-maximal effect
# Procedure, shortened: (§1)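 Single-chain NS2B-NS3 protease, 25 nM, pH 8.0; compounds preincubated 15 min. Activity: Rhodamine110 release from 1.5 microM substrate over 15 min, room temperature, data fitted to 4-parameter Hill.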
# [3] = Confirmatory screen NINDS Rhodamine qHTS for Zika virus inhibitors (AID 1347161); conditions: purified enzyme assay, Rhodamine110 substrate fluorescence, 15 min; note: potency is the fitted concentration of half-maximal effect; nearly all actives have a fitted effect of over 60% in size
# Procedure, shortened: as §1
# [4] = test system: Zika virus NS2B-NS3 protease (linked); test: 384 well plate NINDS AMC confirmatory qHTS for Zika virus inhibitors (AID 1347163); conditions: Recombinant NS2B-NS3 protease, Ac-VKTGKR-AMC fluorescence; series mostly up to 100 µM;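 note: linked protease at 5 30 or 60 nM final depending on run; fluorescence of AMC released from Ac-VKTGKR-AMC peptide cleaved by the protease; top concentration of the series differs between compounds; nearly all actives have a fitted effect of over 50% in size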
# Procedure, shortened: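 Enzyme (5, 30 or 60 nM final) first met test compounds for ~15 min. The AMC-tagged peptide Ac-VKTGKR-AMC followed at 30 microM. Fluorescence was then recorded at 25 min and scaled against no-enzyme and no-inhibitor wells.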
# [5] = test system: Zika virus NS2B-NS3 protease (linked construct); test: 384 well plate NINDS Rhodamine confirmatory qHTS for Zika virus inhibitors (AID 1347164); conditions: rhodamine-110 peptide substrate fluorescence; series mostly up to 100 µM; note: top concentration of the series differs between compounds; nearly all actives have a fitted effect of over 65% in size
# Procedure, shortened: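 Cleavage of Ac-LKRR-Rhodamine 110 (10 microM final) by linked protease (final 5, 30 or 60 nM) was followed as fluorescence at 485/538 nm after 25 min, room temperature, dark. Compounds preincubated ~15 min.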
# [6] = Vero cells viability qHTS for Zika virus inhibitors (AID 1347167); conditions: cytotoxicity counter-screen (Zika); series mostly up to 45.9 µM
# Procedure, shortened: (§2)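 To flag cytotoxic protease inhibitors, viability is measured by ATP-dependent luminescence (CellTiter Glo) after cells attached overnight receive compound for 24 to 48 hours in DMEM with 4% FBS.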
# [7] = HepG2 cells viability qHTS for Zika virus inhibitors (AID 1347168); conditions: Zika counter-screen; series mostly up to 45.9 µM
# Procedure, shortened: as §2
# [8] = Tertiary RLuc qRT-PCR qHTS assay for Zika virus inhibitors (AID 1347169); conditions: infected Vero cells, reporter luminescence, 48-72 h; series mostly up to 45.9 µM; note: top concentration of the series differs between compounds; nearly all actives have a fitted effect of over 55% in size
# Procedure, shortened: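 Inhibition of ZIKV-RLuc replication in Vero cells, read as Renilla luminescence 1-1.5 hrs after live-cell substrate addition, following 48-72 hrs infection at MOI 1-2 in presence of compound.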
compound,measurement,setting,value
COc1cccc2c1CCC[C@H]2CN(C)CCc1ccc2ccoc2c1,Potency,[1],inactive
same,Potency,[2],inactive
COc1cc(C2Oc3c(O)cc(CCCO)cc3C2CO)ccc1O[C@H]1O[C@H](C)[C@@H](O)[C@H](O)[C@@H]1O (stereo partly specified),Potency,[1],inactive
same,Potency,[2],inactive
CC1=C2C(=O)C=C(CO)[C@@H]2[C@H]2OC(=O)[C@H](C)[C@@H]2[C@@H](O)C1,Potency,[1],inactive
same,Potency,[2],inactive
O=C1Nc2ccc(O)cc2O[C@H]1O[C@@H]1O[C@H](CO)[C@@H](O)[C@H](O)[C@H]1O,Potency,[1],inactive
same,Potency,[2],inactive
C=C1CC2C3(C)C(O)CC(=O)C(C)(C)C3C(OC(C)=O)C(OC(C)=O)C2(C)C2C(=O)OC(C)(C(=O)OC)C(=O)C12C (stereo unspecified),Potency,[1],inactive
same,Potency,[2],inactive
N#Cc1ccc2[nH]c(O)c(-c3ccc(CN4CCOCC4)cn3)c2c1,Potency,[1],inactive
same,Potency,[2],inactive
CCc1nc(C(N)=O)c(Nc2ccc(N3CCC(N4CCN(C)CC4)CC3)c(OC)c2)nc1NC1CCOCC1,Potency,[1],inactive
same,Potency,[2],inactive
C=C(C)C1CC2(CO)C(=CC1=O)CCC(O)C2C (stereo unspecified),Potency,[1],inactive
same,Potency,[2],inactive
CNC(=O)c1ccc(Nc2ncc(C(F)(F)F)c(NCc3nccnc3N(C)S(C)(=O)=O)n2)cc1,Potency,[1],inactive
same,Potency,[2],inactive
NC(=O)[C@H]1CCCCc2c1[nH]c1ccc(Cl)cc21,Potency,[1],inactive
same,Potency,[2],inactive
CC1CC(O)CC(C)(C)C1(O)CCO (stereo unspecified),Potency,[1],inactive
same,Potency,[2],inactive
COc1cc(/C=C/C(=O)OC2CC(OC(C)=O)C(OC(C)=O)C3C2CCC2C(=O)OC(c4ccoc4)CC23C)ccc1O[C@@H]1O[C@H](CO)[C@@H](O)[C@H](O)[C@H]1O (stereo partly specified),Potency,[1],inactive
same,Potency,[2],inactive
COc1c2c(c(C)c3c1C(=O)OC3)OC1(C)CC(O)C3(O)C(C)(C)OC(=O)CCC3(C)C1C2 (stereo unspecified),Potency,[1],inactive
same,Potency,[2],inactive
COCCCNCC1COc2ccccc2O1 (stereo unspecified),Potency,[1],inactive
same,Potency,[2],inactive
C=C[C@H]1[C@H](O[C@@H]2O[C@H](CO[C@@H]3OC[C@](O)(CO)[C@H]3O)[C@@H](O)[C@H](O)[C@H]2O)OC=C2C(=O)OCC[C@H]21,Potency,[1],inactive
same,Potency,[2],inactive
Nc1nonc1C(=Nc1ccc(F)c(Cl)c1)NO,Potency,[1],inactive
same,Potency,[2],inactive
CC1(C)CC[C@]2(C(=O)O)CC[C@]3(C)C(=CCC4[C@@]5(C)CC[C@H](O[C@@H]6O[C@H](C(=O)O)[C@@H](O)[C@H](O)[C@H]6O)C(C)(CO)C5CC[C@]43C)C2C1 (stereo partly specified),Potency,[1],inactive
same,Potency,[2],inactive
CCOc1c2c(c(OCC)c3ccccc13)C(=O)N(c1ccc(CC(=O)NS(=O)(=O)c3ccccc3)cc1)C2,Potency,[1],3.98 µM (active)
same,Potency,[2],8.91 µM (active)
same,Potency,[3],4.41 µM (active)
same,Potency,[4],inactive
same,Potency,[5],inactive
same,outcome,[6],inactive
same,outcome,[7],inactive
O=C(NCc1ccc(OC(F)(F)F)cc1)C1c2ccccc2C(=O)N1C1CCOCC1 (stereo unspecified),Potency,[1],inactive
same,Potency,[2],inactive
NC(=O)c1ccc(OCC2NC(=O)C3CCCN3C2=O)cc1 (stereo unspecified),Potency,[1],inactive
same,Potency,[2],inactive
CC(C)c1cc2c(c(O)c1O[C@@H]1O[C@H](CO)[C@@H](O)[C@H](O)[C@H]1O)CC1(O)CCC(O)C(C)(C)C1CC2 (stereo partly specified),Potency,[1],20 µM (active)
same,Potency,[2],7.94 µM (active)
same,Potency,[3],7.64 µM (active)
same,outcome,[6],inactive
same,outcome,[7],inactive
same,Potency,[8],inactive
COc1ccc2c(c1O)OC[C@H]1c3ccc(O)cc3O[C@@H]21,Potency,[1],inactive
same,Potency,[2],inactive
CC1CCC2(C(=O)OC3OC(CO)C(O)C(O)C3O)CCC3(C)C(=CCC4C5(C)CC(O)C(O)C(C)(C(=O)O)C5CCC43C)C2C1(C)O (stereo unspecified),Potency,[1],inactive
same,Potency,[2],inactive
CC(C)CC1(C(=O)OCc2ccc(O[C@@H]3O[C@H](CO)[C@@H](O)[C@H](O)[C@H]3O)cc2)CC(=O)OC(C(=O)O)CC(=O)OCC2OC(O1)C(OC(=O)/C=C/c1ccc(O)cc1)C(O)C2O (stereo partly specified),Potency,[1],inactive
same,Potency,[2],inactive
COc1cc(O[C@@H]2O[C@H](CO)[C@@H](O)[C@H](O)[C@H]2O)c(CCC(=O)OC[C@H]2O[C@@H](Oc3cc(OC)c(C4OC(=O)C(C)(O)C4O)cc3CCC(=O)O)[C@H](O)[C@@H](O)[C@@H]2O)cc1C1OC(=O)C(C)(O)C1O (stereo partly specified),Potency,[1],inactive
same,Potency,[2],inactive
CCCn1cnc2c(NCc3ccccc3)nc(N[C@H](CC)CO)nc21,Potency,[1],inactive
same,Potency,[2],inactive
CCn1c2ccccc2c2cc(CNC)ccc21,Potency,[1],inactive
same,Potency,[2],inactive
Nc1ccn([C@@H]2C(F)=C(CO)[C@@H](O)[C@H]2O)c(=O)n1,Potency,[1],inactive
same,Potency,[2],inactive
O=C(O)Cc1nn(Cc2nc3cc(C(F)(F)F)ccc3s2)c(=O)c2nccnc12,Potency,[1],inactive
same,Potency,[2],inactive
CC1(C)CC[C@]2(C(=O)O[C@@H]3O[C@H](CO)[C@@H](O)[C@H](O)[C@H]3O)CC[C@]3(C)C(=CCC4[C@@]5(C)C[C@@H](O)[C@H](O)C(CO)(CO)C5CC[C@]43C)C2[C@@H]1O (stereo partly specified),Potency,[1],inactive
same,Potency,[2],inactive
C=C[C@](C)(CC/C=C(\C)C(=O)O)O[C@@H]1OC[C@H](O)[C@H](O)[C@H]1O,Potency,[1],25.1 µM (active)
same,Potency,[2],12.6 µM (active)
